# Measured values from ChEMBL document CHEMBL4888484, “Replenishing the malaria drug discovery pipeline: Screening and hit evaluation of the MMV Hit Generation Library 1 (HGL1) against asexual blood stage Plasmodium falciparum ,using a nano luciferase reporter read-out” (2022).
# Out of some 4,800 compounds screened, about 410 (8.5%) showed an effect of 50% or more. The sample holds strong results, similar compounds and a random draw of the others, so the mix is not that of the screen.
# Tested on: Plasmodium falciparum
# Assay: Confirmatory screen in NF54 pLDH assay, in single point, at 2uM, 72h
# Format: functional, Erythrocyte
# Conditions: timepoint 72 hour
row,Structure (SMILES),% Inhibition
1,Cc1cccc(C(=O)Nc2nc3cc4sc(NC(=O)c5cccc(C)c5)nc4cc3s2)c1,-8%
2,CC(C)N1CCN(C(=O)CN2N=C(c3nc(-c4ccccc4)no3)CCC2=O)CC1,2%
3,COc1cccc(-n2c(C)cc(C(=O)N3CCNC(=O)CC3)c2C)c1,-5%
4,CCCNC(=O)Cn1nc2cc(-c3ccc(OC)cc3)nc(C)n2c1=O,-8%
5,Oc1cc(-c2ccc(F)cc2)nn1-c1nc2ccccc2[nH]1,-11%
6,CC(=O)N1CC[C@H](CC(=O)N(C)Cc2ccccc2)C1,0%
7,CN(C)c1nc(N)cc(-c2cccc3cccnc23)n1,55%
8,CC(C)CCO[C@@H](C)C(=O)NC1CCN(CC(=O)NC(C)C)CC1,5%
9,COc1cc2c(cc1-c1cccnc1)CCC(=O)N2C,-22%
10,O=C(CCn1nc2ccccn2c1=O)N1CC(CC(F)F)C1,6%
11,Cc1cc(C)n(S(=O)(=O)c2cccc3cccnc23)n1,-10%
12,Cc1ccc(S(=O)(=O)Nc2ccccc2-c2nnc(-c3c(NS(=O)(=O)c4ccc(C)cc4)ccc4ccccc34)o2)cc1,-13%
13,CC(NCC(O)Cn1c(-c2ccccc2)c(-c2ccccc2)c2ccc3ccccc3c21)c1ccccc1 (stereo unspecified),86%
14,O=C(Nc1ccc2c(c1)cc(C(=O)Nc1ccc(C(F)(F)F)cc1)n2Cc1cccc(F)c1)c1ccccc1Cl,-25%
15,CC[C@@](C)(C(=O)NC1CCCC1)N(Cc1ccco1)C(=O)c1ccc2c(c1)OCO2,-9%
16,CC(=O)C1(C(C)=O)[C@H](c2ccc(F)cc2)C1(C#N)C#N,-24%
17,O=S1(=O)N=C(NC[C@@H](O)Cc2ccccc2)c2ccccc21,7%
18,O=C(NCC1CCOCC1)c1ccc2n[nH]c(=O)n2c1,6%
19,Cc1ccccc1S(=O)(=O)N1CCN(c2c(C)n(-c3ccccc3)c(=O)n(CC(C)C)c2=O)CC1,14%
20,COc1ccc(OC)c(NC(=O)CN2CCc3[nH]c4ccc(F)cc4c(=O)c3C2)c1,83%
21,COc1ccc(F)c(NC(=O)N(CCO)C(C)C)c1,10%
22,C[C@@H](N)C(=O)N1CCc2cc(-c3ccccc3)ccc21,11%

row,Structure (SMILES),% Inhibition
1,CCOc1ccc(CNC(=O)c2sccc2NC(=O)c2cnccn2)cc1,-15%
2,O=C(Nc1c(S(=O)(=O)c2ccccc2)c2nc3ccccc3nc2n1CCc1ccccc1)c1ccc(Cl)cc1,96%
3,Cc1cc(C(=O)Nc2ccc3ccccc3c2)co1,-3%
4,COc1ccc(-c2c(-c3cccc(OC)c3)[nH]c3c2c(=O)[nH]c(=O)n3C)cc1,97%
5,Fc1ccccc1N1CCN(C2CCN(Cc3c[nH]c4ccccc34)CC2)CC1,33%
6,Cc1ccn(-c2ccc(C(=O)NC3CCCC3)cn2)n1,-9%
7,CC(C)(C)OC(=O)CN(c1cc(F)cc(F)c1)S(=O)(=O)c1ccc2nncn2c1,-2%
8,COc1ncnc2c1CN(C(=O)c1cc3c(s1)CC[C@H](C)C3)CC2,13%
9,CNCC(=O)Nc1ccccc1C(F)(F)F,-9%
10,O=C1C[C@@H](c2cccc(Br)c2)c2c(O)nc(N3CCOCC3)nc2N1,-7%
11,Cn1c(-c2ccc(Br)cc2)c[n+](CC(=O)c2ccc(Br)cc2)c1N,-4%
12,O=C(NCCCn1ncc2c(Cl)cccc21)C1CCC1,8%
13,COc1ccc(C2CC(c3ccccc3)N(C(C)=O)c3ncnn32)cc1 (stereo unspecified),-7%
14,COc1ccc(C(=O)Nc2nnc([C@H]3CC(=O)N(c4ccc(C)cc4)C3)o2)cc1OC,-19%
15,COc1ccc(S(=O)(=O)N2CCC(c3cc(N)on3)CC2)cc1Cl,40%
16,O=c1cc(N2CCN(C3CCCC3)CC2)cnn1Cc1ccccc1,-19%
17,CN1CCN(c2nc(O)c3c(n2)NC(=O)C[C@H]3c2c(F)cccc2F)CC1,0%
18,COc1ccc(C(C)(C)C(=O)N(C)Cc2cn(C)nc2C(C)C)cc1,13%
19,CC1C(Cc2ccccc2)CCN1C(=O)c1cnc(C(F)(F)F)nc1 (stereo unspecified),14%
20,CC12CN(S(=O)(=O)c3ccc4c(c3)OCCO4)C3(C(=O)OCc4ccccc4)CC1CCC23C (stereo unspecified),64%
21,CCCCCc1c(C)nc2[nH]n(-c3ccccc3)c(=O)c2c1O,-22%
22,COc1ccc(Nc2nnc(-c3ccc(NC(=O)C(=O)NCCCn4ccnc4)cc3)s2)cc1,76%

row,Structure (SMILES),% Inhibition
1,Cc1c(Cl)cccc1C(=O)N1CCC[C@H](Cn2cncn2)C1,1%
2,O=C1C2C3C=CC(C3=C3CCCCC3)C2C(=O)N1c1cccc(Cl)c1 (stereo unspecified),15%
3,Cc1cc(-c2cc(O)cc(CC[C@H]3CCCCN3)c2)ccn1,91%
4,C=CCN(CC=C)S(=O)(=O)c1ccc(S(=O)(=O)NC)cc1,-10%
5,CCNC(=O)NCCOC(=O)Cc1cc(Cl)cc2c1OCC2,-1%
6,O=C(N[C@@H](N1CCCC1)C(Cl)(Cl)Cl)c1ccc(Cl)cc1,-13%
7,COc1ccnc(NCc2ccc(N3CCOCC3)cc2)n1,10%
8,Cc1c(NC(=O)c2n[nH]cc2Br)c(=O)n(-c2ccccc2)n1C,7%
9,Cc1nnc(CC(=O)NC2CC(OCc3ccccc3)C2(C)C)o1 (stereo unspecified),8%
10,CS(=O)(=O)N1CC[C@H](CC(=O)N2CCN(c3ccc(F)cc3)CC2)C1,-21%
11,COc1cccc(S(=O)(=O)N2CCCN(Cc3ccncc3)[C@H](c3ccccc3)CC(=O)NCC2)c1,86%
12,COc1ccc(NC(=O)CCC(=O)N2CCc3ccccc3C2)cc1,6%
13,C[C@H](OC1CCCCCC1)C(=O)Nc1nc(C(N)=O)cs1,-11%
14,CC1CN(CCCNC(=O)Cc2c[nH]c3ccc(F)cc23)CC(C)O1 (stereo unspecified),-4%
15,Clc1ccc(Cl)c(-c2ccc(CNn3cnnc3)o2)c1,11%
16,O=C(Nc1ccc(NC2CCOCC2)cc1)c1cc(F)c(O)c(F)c1,-10%
17,Cn1ncc2c(N3CC(=O)N(C4CC4)C3)ncnc21,-15%
18,O=C(c1ccccc1Cl)N1CCC[C@H](n2cnc3ccccc3c2=O)C1,-12%
19,Cc1ccc(S(=O)(=O)Cc2nc(-c3ccc(C(=O)Nc4c(C)cccc4C)cc3)oc2C)cc1,13%
20,O=C(Nc1ccc(Cl)c(Cl)c1)Nc1ccc(Cl)cc1NC(=O)Nc1ccc(Cl)c(Cl)c1,65%
21,CC(C)NC(=O)N1C[C@H]2CCCC(=O)N(Cc3cccc(F)c3)[C@H]2C1,8%
22,COc1c[nH]c(C(=O)NC2CCN(Cc3ccccc3)CC2)cc1=O,1%
